Source: publication PMC4336329 (PLoS ONE, 2015)
The whole screen tested about 310,000 compounds, of which about 14,000 (4.5%) showed an effect of 50% or more. The effect is printed as a negative number. The sample as a whole holds a higher share of strong results than the screen did.

Each compound was assayed against human ether-à-go-go-related gene (hERG) potassium channel (human, UniProt Q12809) (assay: primary screen, population patch clamp on CHO cells stably expressing hERG; higher = less effect of the substance).
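Further: peak tail current of the secondary pulse compared with the same well before compound.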

Chain of human ether-à-go-go-related gene (hERG) potassium channel (Q12809 whole entry, looked up): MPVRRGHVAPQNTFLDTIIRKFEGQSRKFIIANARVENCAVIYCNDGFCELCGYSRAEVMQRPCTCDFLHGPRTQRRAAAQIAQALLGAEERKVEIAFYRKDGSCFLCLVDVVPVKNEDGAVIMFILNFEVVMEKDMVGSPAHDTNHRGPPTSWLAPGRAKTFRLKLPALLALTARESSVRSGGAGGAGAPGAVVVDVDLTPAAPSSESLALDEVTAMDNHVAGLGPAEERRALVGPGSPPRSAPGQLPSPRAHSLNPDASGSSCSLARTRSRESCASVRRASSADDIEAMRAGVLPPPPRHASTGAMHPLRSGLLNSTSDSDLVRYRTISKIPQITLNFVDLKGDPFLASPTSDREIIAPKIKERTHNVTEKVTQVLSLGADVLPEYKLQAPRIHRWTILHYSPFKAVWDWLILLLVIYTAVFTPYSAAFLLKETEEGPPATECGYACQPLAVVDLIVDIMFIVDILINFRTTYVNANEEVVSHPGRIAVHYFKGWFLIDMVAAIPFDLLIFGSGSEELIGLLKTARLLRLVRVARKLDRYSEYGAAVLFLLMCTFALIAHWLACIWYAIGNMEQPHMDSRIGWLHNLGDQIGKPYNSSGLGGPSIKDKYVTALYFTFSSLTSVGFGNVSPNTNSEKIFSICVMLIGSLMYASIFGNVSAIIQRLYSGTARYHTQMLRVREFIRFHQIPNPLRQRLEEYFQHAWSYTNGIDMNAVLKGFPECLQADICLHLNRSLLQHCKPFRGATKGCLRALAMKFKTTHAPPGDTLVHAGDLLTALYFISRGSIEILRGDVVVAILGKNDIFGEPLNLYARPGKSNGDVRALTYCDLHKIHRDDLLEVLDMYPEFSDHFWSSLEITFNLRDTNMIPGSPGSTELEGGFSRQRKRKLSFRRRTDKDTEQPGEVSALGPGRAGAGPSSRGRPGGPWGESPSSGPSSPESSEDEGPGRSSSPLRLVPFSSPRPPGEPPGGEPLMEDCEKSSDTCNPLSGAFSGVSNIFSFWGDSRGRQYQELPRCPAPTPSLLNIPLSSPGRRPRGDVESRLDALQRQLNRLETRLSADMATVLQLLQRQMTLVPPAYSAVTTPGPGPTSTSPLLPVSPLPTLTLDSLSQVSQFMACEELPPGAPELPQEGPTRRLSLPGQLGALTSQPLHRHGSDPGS

Point of comparison: `O=C(NNC(=S)NC(=O)c1ccccc1)c1ccc(O)cc1`, “hERG current change (%, negative = inhibition) at 10uM” value 24.7%. Against it:
- O=C(COC(=O)c1ccc(S(=O)(=O)N2CCOCC2)cc1)NCc1cccs1 — lower, 2.5%
- CCOc1ccc(N2CC(C(=O)Oc3ccccc3)CC2=O)cc1 (stereo not drawn) — lower, -10.9%
- O=S(=O)(CCSc1nc2ccccc2o1)c1nc2ccccc2s1 — lower, -5.57%
- Cc1cc(Cl)c(S(=O)(=O)N(C)C)cc1OCC(N)=O — lower, 10.5%
- COc1ccc(C2CC(c3ccccc3)=NN2S(=O)(=O)c2ccccc2)cc1 (stereo not drawn) — lower, 14.8%
- CCOc1ccc(N(CC(=O)Nc2ccccc2C(=O)N2CCCC2)S(C)(=O)=O)cc1 — lower, 2.43%
- COc1ccc(N(CC(=O)Nc2ccccc2C(=O)N2CCOCC2)S(=O)(=O)c2ccc(F)cc2)cc1 — lower, -44.6%
- Cc1ccc(S(=O)(=O)N(CC(=O)Nc2ccccc2C(=O)O)c2ccc(Cl)cc2)cc1 — lower, 13.6%
- COc1ccc(N(CC(=O)Nc2ccccc2C(=O)N2CCCC2)S(C)(=O)=O)cc1 — higher, 27.7%
- CN(CC(=O)Nc1ccccc1C(=O)N1CCCC1)S(=O)(=O)c1ccc(Cl)cc1 — lower, -22.8%
- COc1ccc(N(CC(=O)Nc2ccccc2C(=O)N2CCCC2)S(=O)(=O)c2ccccc2)cc1 — lower, -51.8%
- COc1ccc(S(=O)(=O)N(CC(=O)Nc2ccccc2C(=O)N2CCOCC2)c2ccc(F)cc2)cc1 — lower, -57%
- O=C(CN(c1ccccc1)S(=O)(=O)c1ccc(Cl)cc1)Nc1ccccc1C(=O)N1CCCC1 — lower, -54.2%
- CCOc1ccc(N(CC(=O)Nc2ccccc2C(=O)N2CCOCC2)S(=O)(=O)c2ccc(F)cc2)cc1 — lower, -30.5%
- CCCn1c(SCC(=O)c2[nH]c(C)c(C(C)=O)c2C)n[nH]c1=O — lower, -1.57%
- COc1ccc(OC)c(NS(=O)(=O)c2ccc(NC(=O)c3ccc(NS(C)(=O)=O)cc3)cc2)c1 — lower, 14.2%
- Cc1ccc(-n2c(SCC(=O)Nc3nccs3)nc3c(c2=O)SCC3)cc1 — lower, 0.0407%
- CC1CC1C(=O)OCC(=O)Nc1ccccc1Oc1ccccc1 (stereo not drawn) — lower, 13.9%
- COc1ccc(Cl)cc1NC(=O)C1CC(=O)N(c2ccc(F)cc2)C1 (stereo not drawn) — lower, 4.41%
- CSc1ccc(/C=C(\NC(=O)c2ccco2)C(=O)N2CCCCC2)cc1 — lower, -29.6%
- CSc1ncc(Cl)c(C(=O)Nc2ccc(C)c(C)c2)n1 — lower, 13.4%
- CCOc1ccc(-n2c(-c3ccc(Br)cc3)c[n+]3c2CCCCC3)cc1.[Br-] — lower, -77.7%
- CCOc1ccc(-n2c(-c3ccc(OC)cc3)c[n+]3c2CCCCC3)cc1.[Br-] — lower, -76%
- CCOc1ccc(-c2c(C)n([O-])c3c([n+]2=O)CCCCC3)cc1 — lower, 17.4%
- CCOc1ccc(-c2c(C)n(-c3ccc(OCC)cc3)c3[n+]2CCCCC3)cc1.[O-][Cl+3]([O-])([O-])[O-] — lower, -77.7%
- CCOc1ccc(-c2c(C)n([O-])c3c([n+]2=O)CCCC3)cc1 — lower, -1.2%
- CCOc1ccc(N2C(=O)CC(Cc3ccc(Br)cc3)C2=O)cc1 (stereo not drawn) — lower, 5.77%
- O=C(CSc1ncnc2c1oc1ccccc12)NCc1ccco1 — lower, -12.4%
- CC(C)(C)SCCNC(=O)c1ccc(CN2CCc3ccccc3C2)cc1 — lower, -35.1%
- O=C(Cn1ccsc1=NC(=O)c1ccco1)c1ccccc1 — lower, -6.93%
- O=C(Nc1ccc(F)cc1F)c1cc(=O)n(-c2ccccc2)c(=O)[nH]1 — lower, 6.37%
- COc1ccc(NC(=O)CSC2=NC(=O)CC(C)=N2)cc1 — lower, 15.1%
- O=C(c1ccc(Cl)cc1)N(Cc1cccs1)C1CCS(=O)(=O)C1 (stereo not drawn) — lower, -24.4%
- O=C(/C=C/c1ccc(Cl)cc1)N(Cc1ccccc1)C1CCS(=O)(=O)C1 (stereo not drawn) — lower, -75%
- O=C(/C=C/c1ccc(Cl)cc1)N(Cc1cccs1)C1CCS(=O)(=O)C1 (stereo not drawn) — lower, -72.8%
- O=C(/C=C/c1ccccc1Cl)N(Cc1cccs1)C1CCS(=O)(=O)C1 (stereo not drawn) — lower, -31.5%
- O=C(/C=C/c1ccccc1)N(Cc1cccc(Cl)c1)C1CCS(=O)(=O)C1 (stereo not drawn) — lower, -25.6%
- O=C(/C=C/c1ccccc1)N(Cc1cccs1)C1CCS(=O)(=O)C1 (stereo not drawn) — lower, -30.3%
- O=C(/C=C/c1ccccc1)N(Cc1ccc(Cl)cc1)C1CCS(=O)(=O)C1 (stereo not drawn) — lower, -30.6%
- Cc1ccc(/C=C/C(=O)N(Cc2cccs2)C2CCS(=O)(=O)C2)cc1 (stereo not drawn) — lower, -79%
- COc1ccc(/C=C/C(=O)N(Cc2cccs2)C2CCS(=O)(=O)C2)cc1 (stereo not drawn) — lower, -48.6%
- S=C(NCc1cccs1)Nc1ccccc1Cl — lower, 9.58%
- CCC1CCCCN1C(=O)CCS(=O)(=O)c1ccccc1 (stereo not drawn) — lower, 13.7%
- COc1ccc(/C(O)=C2/C(=O)C(=O)N(CCCC(=O)O)C2c2ccc(OC)cc2)cc1 (stereo not drawn) — lower, 11.7%
- Cc1cc(C(=O)NCc2cccc(Cl)c2)c2ccccc2n1 — lower, 15.8%
- COC(=O)c1cccc(C23CC4(C2)[C@H](CN(Cc2cccnc2)[C@@H]4c2ccccc2)C3c2ccccc2)c1 (stereo partly drawn) — lower, 8.51%
- CCC(=O)N1CCc2cc(S(=O)(=O)CCC(=O)NC3CCCCC3)ccc21 — lower, 5.33%
- Cc1nn(C)c(C(=O)N/N=C/c2ccncc2)c1Cl — lower, 7.35%
- COc1ccccc1N1C(=O)c2ccc(C(=O)Nc3cccc(C(C)=O)c3)cc2C1=O — lower, 1.69%
- CCn1cc(CN(C)S(=O)(=O)c2ccc3ccccc3c2)c(C)n1 — lower, -1.17%
- CCN(Cc1ccccc1)C(=O)CCc1nc(-c2ccc(C)cc2)no1 — lower, -12.1%
- COc1ccc(OC)c(NC(=O)C2CCN(C(=O)c3cccs3)CC2)c1 — lower, 15.7%
- COc1ccc([N+](=O)[O-])cc1NC(=O)c1cccs1 — lower, 4.41%
- O=C(Cc1ccccc1)N1CCN(C(=O)c2ccc([N+](=O)[O-])cc2)CC1 — lower, -51%
- S=C(c1ccc(Br)cc1)N1CCN(Cc2ccccc2)CC1 — lower, -36.3%
- CCN(Cc1ccccc1)C(=O)CCc1nc(CN2CCN(C(=O)c3ccc([N+](=O)[O-])cc3)CC2)no1 — lower, -64.2%
- CSc1ccc(C(=S)N2CCN(Cc3ccccc3)CC2)cc1 — lower, -50.4%
- Cc1ccc(C(=S)N2CCN(Cc3ccccc3)CC2)cc1 — lower, -42.9%
- COc1ccc(-c2noc(CCC(=O)N3CCN(Cc4ccccc4)CC3)n2)cc1 — lower, -32.8%
- COc1ccc([N+](=O)[O-])cc1NC1CCN(C(=O)c2cccs2)CC1 — lower, -85.7%
- COc1ccc(C(=O)N2CCN(C(=O)Cc3ccccc3)CC2)cc1.O=C(O)C(=O)O — lower, 0.269%
- O=C(Cc1ccccc1)NC1CCN(C(=O)c2ccc([N+](=O)[O-])cc2)CC1 — lower, -47.7%
